# Test results reported in PubChem BioAssay AID2515 (National Center for Advancing Translational Sciences (NCATS), 2010).
# Results filed as inconclusive are left out. Active and inactive are the calls of the source. Calls follow the shape of the dose curve; as a rule, active = well fitted inhibition curve with a large enough effect; inconclusive = small, poorly fitted or top-dose-only effect; inactive = flat fitted curve, though single readings scatter.
# Molecular target: Luciferin 4-monooxygenase (Photinus pyralis) (UniProt P08659)
# Assay: Counterscreen Assay for Enhancers of SMN2 Splice Variant Expression: Interaction with Luciferase Reporter for Probe SAR
# Conditions: purified firefly luciferase, luminescence inhibition
# From the text: NIH Chemical Genomics Center [NCGC] NIH Molecular Libraries Probe Production centers Network [MLPCN] MLPCN Grant: R03 MH084179-01 Assay Submitter (PI): Elliot Androphy NCGC Assay Overview: Spinal muscular atrophy (SMA) is caused by insufficient levels of the survival motor neuron protein SMN. The SMN locus on chromosome 5q13 contains two inverted copies of SMN called SMN1 and SMN2 which are 99% identical at the amino acid level. SMN1 is a fully functional protein and SMN2 skips exon 7 90% of the time. Skipping of exon 7 produces non-functional protein product. 10% of the SMN2 protein includes exon 7 and is fully functional. In the SMA disease state, mutations in the SMN1 locus are the cause of the disease state. […]
# NCGC Assay Protocol Summary: The primary screen utilizes a luciferase reporter gene assay, combining the promoter and splicing based cassettes in tandem with the major portion of the native SMN1 cDNA, and then transfected into HEK293 cells. […] Sequence, Parameter, Value, Description (1) Reagent, 2.5 uL, Enzyme in buffer (note A) (2) Compound, 23 nL, From stock solutions (3) Time, 5 minutes, Room temp (4) Reagent#2.5 ul, Luciferase detection reagent (note B) (5) Detector, 1 sec integrate, Luminescent read on Viewlux (note C) Sigma enzyme (1 mg) considered to be MW 61,000 diluted in 357 ul assay buffer to 50 uM stock. […]
# Luciferin 4-monooxygenase (Photinus pyralis), sequence (P08659 whole entry, looked up, canonical isoform): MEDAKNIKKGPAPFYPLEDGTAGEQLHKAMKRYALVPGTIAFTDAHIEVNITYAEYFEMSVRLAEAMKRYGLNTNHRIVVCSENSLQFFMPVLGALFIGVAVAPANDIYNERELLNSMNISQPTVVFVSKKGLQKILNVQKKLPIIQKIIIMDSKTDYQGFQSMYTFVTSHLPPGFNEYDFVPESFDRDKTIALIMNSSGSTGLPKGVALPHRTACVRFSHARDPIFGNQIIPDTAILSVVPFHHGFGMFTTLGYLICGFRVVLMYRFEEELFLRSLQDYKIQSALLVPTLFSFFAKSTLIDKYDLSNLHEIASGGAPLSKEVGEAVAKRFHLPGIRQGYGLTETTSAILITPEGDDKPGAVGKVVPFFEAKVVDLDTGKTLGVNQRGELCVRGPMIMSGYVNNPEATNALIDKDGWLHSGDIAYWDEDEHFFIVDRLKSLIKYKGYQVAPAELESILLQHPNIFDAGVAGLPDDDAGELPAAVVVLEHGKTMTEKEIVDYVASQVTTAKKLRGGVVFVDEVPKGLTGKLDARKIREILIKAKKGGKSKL
compound,measurement,value
Brc1ccc(-c2csc(N3CCCCC3)n2)cc1,Potency,17.9 µM (active)
